# About 7,900 targets were measured; listed, in parts, are those with a hit and a random draw of the rest. About 0.6% of all pairs of compound and target were hits. A number with no mark means an inactive call.
# Experiments:
# Assay in all cases: log2 fold change, soluble protein after heating vs DMSO (PISA); higher = thermal stabilisation; K562 cells, 10 uM, 30 min; active = over 0.2 and 3.5 SD of the protein, either way, in both replicates (recomputed)
# [1] = compound: Cn1cc(-c2ccc3c(c2)CCN3C(=O)Cc2cccc(C(F)(F)F)c2)c2c(N)ncnc21
# Outline: (§1)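 K562 cells (2×10^6 cells/mL) were treated with 10 μM compound for 30 min, and aliquots were heated for 3 min over 48°C-58°C. Pooled aliquots were extracted in PBS with 0.5% NP-40 at 4°C, and the supernatant after 21,000xg for 90 min was measured by TMTpro 16plex LC-MS/MS with channel sums equalised. Reported thermal stability, relative to control samples and from duplicates, is a log2 fold change.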
# bafetinib = compound: Cc1ccc(NC(=O)c2ccc(CN3CC[C@H](N(C)C)C3)c(C(F)(F)F)c2)cc1Nc1nccc(-c2cncnc2)n1 [bafetinib]
# Outline: as §1
# tipifarnib = compound: Cn1cncc1[C@@](N)(c1ccc(Cl)cc1)c1ccc2c(c1)c(-c1cccc(Cl)c1)cc(=O)n2C [tipifarnib]
# Outline: as §1
# mubritinib = compound: FC(F)(F)c1ccc(/C=C/c2nc(COc3ccc(CCCCn4ccnn4)cc3)co2)cc1 [mubritinib]
# Outline: as §1
# [2] = compound: NC1(c2ccc(-c3nc4ccn5c(=O)[nH]nc5c4cc3-c3ccccc3)cc2)CCC1
# Outline: as §1
# silmitasertib = compound: O=C(O)c1ccc2c(c1)nc(Nc1cccc(Cl)c1)c1ccncc12 [silmitasertib]
# Outline: as §1
# [3] = compound: Cn1cc(-c2ccc3nnc(C(F)(F)c4ccc5ncccc5c4)n3n2)cn1
# Outline: as §1
# [4] = compound: NC(=O)Nc1cc(-c2cccc(F)c2)sc1C(=O)N[C@H]1CCCNC1
# Outline: as §1
# entinostat = compound: Nc1ccccc1NC(=O)c1ccc(CNC(=O)OCc2cccnc2)cc1 [entinostat]
# Outline: as §1
# citarinostat = compound: O=C(CCCCCCNC(=O)c1cnc(N(c2ccccc2)c2ccccc2Cl)nc1)NO [citarinostat]
# Outline: as §1
# [5] = compound: c1cc(OCCN2CCCCC2)cc(-c2n[nH]c3ccc(-c4nnc[nH]4)cc23)c1
# Outline: as §1
# nilotinib = compound: Cc1cn(-c2cc(NC(=O)c3ccc(C)c(Nc4nccc(-c5cccnc5)n4)c3)cc(C(F)(F)F)c2)cn1 [nilotinib]
# Outline: as §1
# [6] = compound: Cc1nc(Nc2n[nH]c3c2CN(C(=O)N[C@H](CN(C)C)c2ccccc2)C3(C)C)c2sccc2n1
# Outline: as §1
# dasatinib = compound: Cc1nc(Nc2ncc(C(=O)Nc3c(C)cccc3Cl)s2)cc(N2CCN(CCO)CC2)n1 [dasatinib]
# Outline: as §1
# [7] = compound: Cc1ncc(-c2ccnc(Nc3ccc(S(C)(=O)=O)cc3)n2)n1C(C)C
# Outline: as §1
# [8] = compound: NC(=O)c1cnc(N[C@@H]2CCCC[C@@H]2N)nc1Nc1cccc(-n2nccn2)c1
# Outline: as §1
# [9] = compound: NCC(=O)Nc1ccc(-n2nc(C(F)(F)F)cc2-c2ccc3c(ccc4ccccc43)c2)cc1
# Outline: as §1
# [10] = compound: O=C1NC(=O)C(c2cnc3ccccn23)=C1c1cn2c3c(cc(F)cc13)CN(C(=O)N1CCCCC1)CC2
# Outline: as §1
# [11] = compound: Cc1cccc(CC(=O)N2CCc3c2ccc(-c2cn(C)c4ncnc(N)c24)c3F)n1
# Outline: as §1
# vorinostat = compound: O=C(CCCCCCC(=O)Nc1ccccc1)NO [vorinostat]
# Outline: as §1
# Chain of UniProt Q9BVC4 (Q9BVC4 whole entry, looked up): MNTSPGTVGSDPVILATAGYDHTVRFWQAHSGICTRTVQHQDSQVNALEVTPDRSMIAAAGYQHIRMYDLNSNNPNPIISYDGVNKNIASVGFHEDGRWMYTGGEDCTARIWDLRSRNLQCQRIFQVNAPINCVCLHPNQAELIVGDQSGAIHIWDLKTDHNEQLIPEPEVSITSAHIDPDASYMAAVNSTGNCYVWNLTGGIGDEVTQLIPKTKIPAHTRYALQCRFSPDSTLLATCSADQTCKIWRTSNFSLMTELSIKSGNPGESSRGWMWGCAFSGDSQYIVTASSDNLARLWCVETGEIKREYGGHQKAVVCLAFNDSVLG
# Chain of UniProt P53370 (P53370 whole entry, looked up): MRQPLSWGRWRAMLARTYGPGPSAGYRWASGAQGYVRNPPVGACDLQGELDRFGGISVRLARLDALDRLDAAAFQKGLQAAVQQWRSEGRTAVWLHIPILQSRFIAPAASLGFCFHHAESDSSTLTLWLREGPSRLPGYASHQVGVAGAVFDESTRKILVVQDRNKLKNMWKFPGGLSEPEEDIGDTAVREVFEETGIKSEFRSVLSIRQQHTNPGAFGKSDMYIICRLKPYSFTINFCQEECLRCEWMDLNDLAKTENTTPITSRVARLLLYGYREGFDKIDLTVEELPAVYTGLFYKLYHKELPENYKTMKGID
# Chain of UniProt Q6P1R3 (Q6P1R3 whole entry, looked up): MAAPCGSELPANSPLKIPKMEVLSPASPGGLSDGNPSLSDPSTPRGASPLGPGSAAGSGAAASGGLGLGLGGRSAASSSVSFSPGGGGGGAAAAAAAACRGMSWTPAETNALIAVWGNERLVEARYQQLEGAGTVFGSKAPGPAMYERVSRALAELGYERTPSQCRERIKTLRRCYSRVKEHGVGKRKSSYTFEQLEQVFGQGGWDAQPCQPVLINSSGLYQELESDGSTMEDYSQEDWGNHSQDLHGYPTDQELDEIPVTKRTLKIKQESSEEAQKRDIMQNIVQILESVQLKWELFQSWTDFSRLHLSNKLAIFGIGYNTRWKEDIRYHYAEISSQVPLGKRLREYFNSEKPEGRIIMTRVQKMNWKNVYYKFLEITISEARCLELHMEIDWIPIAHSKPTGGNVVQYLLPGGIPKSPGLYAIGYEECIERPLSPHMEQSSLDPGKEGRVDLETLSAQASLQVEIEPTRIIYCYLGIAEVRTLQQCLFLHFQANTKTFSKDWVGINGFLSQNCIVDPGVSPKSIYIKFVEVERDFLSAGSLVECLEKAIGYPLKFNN
# Chain of UniProt P30414 (P30414 whole entry, looked up): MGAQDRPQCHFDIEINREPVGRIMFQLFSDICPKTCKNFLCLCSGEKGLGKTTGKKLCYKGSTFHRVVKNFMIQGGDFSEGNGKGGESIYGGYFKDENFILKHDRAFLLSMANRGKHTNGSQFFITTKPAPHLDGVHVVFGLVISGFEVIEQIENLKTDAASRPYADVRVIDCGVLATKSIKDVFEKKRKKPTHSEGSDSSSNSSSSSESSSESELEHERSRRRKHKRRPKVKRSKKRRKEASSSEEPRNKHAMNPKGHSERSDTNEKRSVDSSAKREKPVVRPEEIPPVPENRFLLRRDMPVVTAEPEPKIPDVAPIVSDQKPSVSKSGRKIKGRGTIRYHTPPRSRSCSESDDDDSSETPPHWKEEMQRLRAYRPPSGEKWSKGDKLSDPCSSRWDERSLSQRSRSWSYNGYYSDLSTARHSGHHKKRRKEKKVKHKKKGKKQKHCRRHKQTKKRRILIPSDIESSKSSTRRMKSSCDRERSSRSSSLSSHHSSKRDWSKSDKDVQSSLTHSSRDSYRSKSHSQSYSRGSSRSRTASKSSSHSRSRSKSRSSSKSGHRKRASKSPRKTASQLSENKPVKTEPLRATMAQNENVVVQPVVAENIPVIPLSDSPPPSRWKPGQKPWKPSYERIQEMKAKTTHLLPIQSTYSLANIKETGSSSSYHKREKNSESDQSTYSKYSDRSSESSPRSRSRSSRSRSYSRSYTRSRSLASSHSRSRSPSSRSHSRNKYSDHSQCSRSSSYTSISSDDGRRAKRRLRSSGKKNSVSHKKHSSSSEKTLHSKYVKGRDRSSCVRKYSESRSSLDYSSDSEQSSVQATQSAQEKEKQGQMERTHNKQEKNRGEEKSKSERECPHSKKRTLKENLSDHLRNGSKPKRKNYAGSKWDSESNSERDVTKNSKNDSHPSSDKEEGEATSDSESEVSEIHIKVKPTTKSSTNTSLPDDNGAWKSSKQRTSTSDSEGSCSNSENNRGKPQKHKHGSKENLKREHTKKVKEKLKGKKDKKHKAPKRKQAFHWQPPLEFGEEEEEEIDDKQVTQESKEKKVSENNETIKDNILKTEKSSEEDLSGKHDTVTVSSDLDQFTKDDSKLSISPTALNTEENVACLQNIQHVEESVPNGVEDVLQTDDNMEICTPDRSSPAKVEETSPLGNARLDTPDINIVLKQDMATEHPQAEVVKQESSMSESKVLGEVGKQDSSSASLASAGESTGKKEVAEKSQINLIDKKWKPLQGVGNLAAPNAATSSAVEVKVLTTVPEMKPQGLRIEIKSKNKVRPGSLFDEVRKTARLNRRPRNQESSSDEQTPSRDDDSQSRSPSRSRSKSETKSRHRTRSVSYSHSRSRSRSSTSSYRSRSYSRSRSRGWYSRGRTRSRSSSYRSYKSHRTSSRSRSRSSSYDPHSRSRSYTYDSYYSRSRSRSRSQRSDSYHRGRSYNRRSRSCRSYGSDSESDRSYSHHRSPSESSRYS
# Chain of UniProt Q9UQ49 (Q9UQ49 whole entry, looked up): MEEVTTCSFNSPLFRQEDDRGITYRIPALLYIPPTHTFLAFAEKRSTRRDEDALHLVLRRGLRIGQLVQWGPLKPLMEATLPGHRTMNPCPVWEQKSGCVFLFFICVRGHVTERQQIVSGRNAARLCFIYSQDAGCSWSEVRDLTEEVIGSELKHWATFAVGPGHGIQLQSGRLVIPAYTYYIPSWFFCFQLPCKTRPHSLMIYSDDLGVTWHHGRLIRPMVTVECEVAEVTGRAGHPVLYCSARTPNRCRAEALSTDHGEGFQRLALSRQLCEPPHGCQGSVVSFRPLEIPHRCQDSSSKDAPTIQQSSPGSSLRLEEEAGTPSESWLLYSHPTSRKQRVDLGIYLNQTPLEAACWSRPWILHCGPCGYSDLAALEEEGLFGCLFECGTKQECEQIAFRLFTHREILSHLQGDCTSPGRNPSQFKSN
# Chain of UniProt Q9Y5B8 (Q9Y5B8 whole entry, looked up): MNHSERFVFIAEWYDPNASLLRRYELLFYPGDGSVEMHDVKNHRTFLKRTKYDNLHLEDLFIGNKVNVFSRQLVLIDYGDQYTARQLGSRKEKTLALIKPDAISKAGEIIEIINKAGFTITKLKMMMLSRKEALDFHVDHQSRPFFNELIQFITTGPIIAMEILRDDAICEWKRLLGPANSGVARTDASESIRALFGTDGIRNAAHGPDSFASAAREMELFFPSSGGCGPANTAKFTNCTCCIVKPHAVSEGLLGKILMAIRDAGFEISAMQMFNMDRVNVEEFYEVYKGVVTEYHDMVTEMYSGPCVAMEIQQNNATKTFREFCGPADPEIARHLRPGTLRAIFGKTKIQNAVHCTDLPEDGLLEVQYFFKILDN
# Chain of UniProt Q5VVJ2 (Q5VVJ2 whole entry, looked up): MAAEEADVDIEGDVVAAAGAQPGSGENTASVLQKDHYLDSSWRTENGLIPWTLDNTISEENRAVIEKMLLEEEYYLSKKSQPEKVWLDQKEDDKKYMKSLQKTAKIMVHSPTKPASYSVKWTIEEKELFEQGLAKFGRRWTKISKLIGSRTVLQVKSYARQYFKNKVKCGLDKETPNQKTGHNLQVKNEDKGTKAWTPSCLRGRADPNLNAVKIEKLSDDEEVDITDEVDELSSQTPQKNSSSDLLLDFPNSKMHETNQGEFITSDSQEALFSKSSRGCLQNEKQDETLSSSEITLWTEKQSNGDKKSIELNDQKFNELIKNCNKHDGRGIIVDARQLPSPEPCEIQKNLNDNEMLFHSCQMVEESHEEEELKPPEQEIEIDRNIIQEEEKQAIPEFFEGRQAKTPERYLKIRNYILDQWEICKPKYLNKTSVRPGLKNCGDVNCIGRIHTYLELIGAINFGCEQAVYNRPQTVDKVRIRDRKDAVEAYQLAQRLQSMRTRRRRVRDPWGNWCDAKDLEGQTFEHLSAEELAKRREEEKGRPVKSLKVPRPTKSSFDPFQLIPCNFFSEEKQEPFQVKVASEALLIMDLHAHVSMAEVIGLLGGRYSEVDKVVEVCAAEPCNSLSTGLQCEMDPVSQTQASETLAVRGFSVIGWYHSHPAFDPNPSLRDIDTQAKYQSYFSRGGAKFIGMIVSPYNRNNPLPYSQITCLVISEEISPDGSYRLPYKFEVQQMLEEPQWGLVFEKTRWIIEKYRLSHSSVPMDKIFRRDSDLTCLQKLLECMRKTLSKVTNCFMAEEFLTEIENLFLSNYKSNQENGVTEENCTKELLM
# Chain of UniProt Q9HCD5 (Q9HCD5 whole entry, looked up): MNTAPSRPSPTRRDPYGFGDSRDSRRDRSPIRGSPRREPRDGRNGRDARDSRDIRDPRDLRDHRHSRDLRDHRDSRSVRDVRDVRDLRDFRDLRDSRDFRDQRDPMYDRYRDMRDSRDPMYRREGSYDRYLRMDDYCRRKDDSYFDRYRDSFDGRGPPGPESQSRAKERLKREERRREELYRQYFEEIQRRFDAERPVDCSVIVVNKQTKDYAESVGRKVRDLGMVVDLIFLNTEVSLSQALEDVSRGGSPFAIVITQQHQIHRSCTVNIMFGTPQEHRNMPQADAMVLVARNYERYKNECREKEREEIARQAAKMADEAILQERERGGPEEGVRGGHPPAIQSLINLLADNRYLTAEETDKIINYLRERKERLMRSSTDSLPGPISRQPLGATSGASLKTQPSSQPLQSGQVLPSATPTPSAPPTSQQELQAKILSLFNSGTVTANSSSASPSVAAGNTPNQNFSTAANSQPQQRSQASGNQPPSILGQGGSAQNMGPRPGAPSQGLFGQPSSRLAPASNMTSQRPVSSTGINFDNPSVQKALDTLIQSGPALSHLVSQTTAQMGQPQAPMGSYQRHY
# Chain of UniProt Q92686 (Q92686 whole entry, looked up): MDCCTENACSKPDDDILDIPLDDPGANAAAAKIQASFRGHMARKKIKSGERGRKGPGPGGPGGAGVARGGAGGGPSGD
target,measurement,setting,value
NOLC1 isoform 3 (UniProt Q14978),log2 fold change,[1],-0.015
NKTR (UniProt P30414),log2 fold change,bafetinib,1.06
same,log2 fold change,tipifarnib,0.163
same,log2 fold change,mubritinib,0.167
same,log2 fold change,[2],0.074
same,log2 fold change,silmitasertib,-0.023
MYSM1 (UniProt Q5VVJ2),log2 fold change,bafetinib,-0.138
same,log2 fold change,[3],0.18
same,log2 fold change,[4],-0.205
same,log2 fold change,entinostat,0.237
same,log2 fold change,citarinostat,0.564
same,log2 fold change,[5],0.174
MLST8 (UniProt Q9BVC4),log2 fold change,bafetinib,0.005
same,log2 fold change,nilotinib,-0.125
same,log2 fold change,[6],0.085
same,log2 fold change,dasatinib,-0.152
same,log2 fold change,[7],-0.059
same,log2 fold change,[1],0.028
same,log2 fold change,tipifarnib,-0.109
same,log2 fold change,mubritinib,0.1
same,log2 fold change,[4],0.064
same,log2 fold change,[8],-0.201
same,log2 fold change,[2],-0.182
same,log2 fold change,[9],-0.082
same,log2 fold change,entinostat,0.127
same,log2 fold change,citarinostat,0.043
same,log2 fold change,silmitasertib,0.105
same,log2 fold change,[10],-0.03
same,log2 fold change,[5],-0.025
NME7 (UniProt Q9Y5B8),log2 fold change,bafetinib,-0.14
same,log2 fold change,[11],0.071
same,log2 fold change,dasatinib,-0.245
same,log2 fold change,[1],-0.044
same,log2 fold change,[3],0.009
same,log2 fold change,tipifarnib,-0.001
same,log2 fold change,mubritinib,-0.279
same,log2 fold change,[4],0.159
same,log2 fold change,[8],-0.13
same,log2 fold change,[2],-0.184
same,log2 fold change,[9],0.057
same,log2 fold change,entinostat,0.159
same,log2 fold change,vorinostat,0.145
same,log2 fold change,citarinostat,0.03
same,log2 fold change,silmitasertib,0.071
same,log2 fold change,[10],0.05
same,log2 fold change,[5],0.186
MRM2 (UniProt Q9UI43),log2 fold change,nilotinib,-0.069
same,log2 fold change,[6],-0.049
same,log2 fold change,dasatinib,-0.381
same,log2 fold change,[7],0.043
same,log2 fold change,[1],0.164
same,log2 fold change,tipifarnib,-0.011
same,log2 fold change,[8],-0.202
same,log2 fold change,[9],-0.211
OAF (UniProt Q86UD1),log2 fold change,[3],0.199
same,log2 fold change,mubritinib,-0.104
same,log2 fold change,[4],-0.089
same,log2 fold change,[2],-0.188
same,log2 fold change,entinostat,-0.029
same,log2 fold change,silmitasertib,0.019
NIPSNAP2 (UniProt C9J7B1),log2 fold change,bafetinib,-0.045
same,log2 fold change,mubritinib,0.173
same,log2 fold change,[4],-0.009
same,log2 fold change,[8],0.175
same,log2 fold change,[2],-0.017
same,log2 fold change,entinostat,0.148
same,log2 fold change,silmitasertib,0.019
NEU3 isoform 2 (UniProt Q9UQ49),log2 fold change,tipifarnib,0.044
same,log2 fold change,[4],0.112
same,log2 fold change,entinostat,-0.071
MSANTD2 (UniProt Q6P1R3),log2 fold change,dasatinib,-0.042
same,log2 fold change,[4],-0.041
same,log2 fold change,[9],-0.065
same,log2 fold change,entinostat,-0.184
same,log2 fold change,citarinostat,-0.124
same,log2 fold change,[10],0.004
same,log2 fold change,[5],0.16
NRGN (UniProt Q92686),log2 fold change,bafetinib,-0.199
same,log2 fold change,[11],-0.581
same,log2 fold change,nilotinib,0.004
same,log2 fold change,[6],-0.199
same,log2 fold change,[7],-0.088
same,log2 fold change,[3],0.074
same,log2 fold change,tipifarnib,-0.055
same,log2 fold change,[8],0.144
same,log2 fold change,vorinostat,-0.231
same,log2 fold change,[10],-0.215
MRPS26 (UniProt Q9BYN8),log2 fold change,bafetinib,0.275
same,log2 fold change,[11],-0.003
same,log2 fold change,dasatinib,-0.031
same,log2 fold change,[1],0.007
same,log2 fold change,[3],0.135
same,log2 fold change,tipifarnib,-0.142
same,log2 fold change,mubritinib,0.088
same,log2 fold change,[4],-0.067
same,log2 fold change,[8],-0.022
same,log2 fold change,[2],-0.088
same,log2 fold change,[9],0.092
same,log2 fold change,entinostat,0.022
same,log2 fold change,vorinostat,0.171
same,log2 fold change,citarinostat,-0.04
same,log2 fold change,silmitasertib,-0.044
same,log2 fold change,[10],-0.039
same,log2 fold change,[5],0
NASP isoform 2 (UniProt P49321),log2 fold change,mubritinib,-0.347
same,log2 fold change,[2],0.24
same,log2 fold change,silmitasertib,-0.475
NUDT6 (UniProt P53370),log2 fold change,nilotinib,-0.1
same,log2 fold change,[6],0.083
same,log2 fold change,dasatinib,-0.005
same,log2 fold change,[7],0.08
same,log2 fold change,[1],0.426
same,log2 fold change,[3],0.05
same,log2 fold change,tipifarnib,-0.022
same,log2 fold change,mubritinib,-0.049
same,log2 fold change,[2],0.149
same,log2 fold change,[9],0.298
same,log2 fold change,citarinostat,0.164
same,log2 fold change,silmitasertib,-0.517 (active)
same,log2 fold change,[10],-0.097
same,log2 fold change,[5],-0.385
NCOA5 (UniProt Q9HCD5),log2 fold change,[11],-0.04
same,log2 fold change,nilotinib,-0.428
same,log2 fold change,[6],-0.92 (active)
same,log2 fold change,dasatinib,-0.043
same,log2 fold change,[7],0.218
same,log2 fold change,[3],-0.203
same,log2 fold change,tipifarnib,0.164
same,log2 fold change,[4],-0.101
same,log2 fold change,entinostat,-0.011
same,log2 fold change,vorinostat,0.023
MITF (UniProt O75030),log2 fold change,[11],0.001
same,log2 fold change,nilotinib,-0.071
same,log2 fold change,[6],-0.07
same,log2 fold change,[7],-0.047
same,log2 fold change,mubritinib,0.084
same,log2 fold change,[4],-0.023
same,log2 fold change,[8],0.021
same,log2 fold change,[2],-0.11
same,log2 fold change,[9],0.302
same,log2 fold change,entinostat,-0.048
same,log2 fold change,vorinostat,0.2
same,log2 fold change,citarinostat,0.083
same,log2 fold change,silmitasertib,0.071
same,log2 fold change,[5],-0.022
MRPS21 (UniProt P82921),log2 fold change,bafetinib,0.382
same,log2 fold change,nilotinib,-0.347
same,log2 fold change,[6],0.137
same,log2 fold change,dasatinib,-0.284
same,log2 fold change,[7],-0.002
same,log2 fold change,[1],0.036
same,log2 fold change,[3],0.017
same,log2 fold change,tipifarnib,-0.028
same,log2 fold change,mubritinib,0.277
same,log2 fold change,[4],-0.009
same,log2 fold change,[8],0.137
same,log2 fold change,[2],-0.003
same,log2 fold change,[9],0.095
same,log2 fold change,entinostat,-0.004
same,log2 fold change,citarinostat,0.07
same,log2 fold change,silmitasertib,-0.156
same,log2 fold change,[10],0.024
same,log2 fold change,[5],-0.05
"NA, A0A1W2PSA9",log2 fold change,[11],0.022
same,log2 fold change,dasatinib,0.289
same,log2 fold change,[1],0.218
same,log2 fold change,[3],-0.118
same,log2 fold change,[8],0.004
same,log2 fold change,vorinostat,-0.364
OSBPL3 (UniProt Q9H4L5),log2 fold change,nilotinib,0.316
same,log2 fold change,[6],0.114
same,log2 fold change,dasatinib,0.447
same,log2 fold change,[7],-0.213
same,log2 fold change,[1],-0.081
same,log2 fold change,[3],-0.173
same,log2 fold change,tipifarnib,-0.17
same,log2 fold change,[4],-0.079
same,log2 fold change,[8],-0.43
same,log2 fold change,[9],0.106
same,log2 fold change,entinostat,0.077
same,log2 fold change,citarinostat,-0.077
same,log2 fold change,[10],0.307
same,log2 fold change,[5],-0.072
NPC1L1 (UniProt Q9UHC9),log2 fold change,bafetinib,-0.05
same,log2 fold change,nilotinib,0.659
same,log2 fold change,[6],0.52
same,log2 fold change,dasatinib,-0.117
same,log2 fold change,[7],-0.384 (active)
same,log2 fold change,[1],0.012
same,log2 fold change,tipifarnib,0.094
same,log2 fold change,mubritinib,0.008
same,log2 fold change,[4],0.011
same,log2 fold change,[8],-0.038
same,log2 fold change,[2],-0.104
same,log2 fold change,[9],-0.024
same,log2 fold change,entinostat,-0.011
same,log2 fold change,citarinostat,0.036
same,log2 fold change,silmitasertib,-0.028
same,log2 fold change,[5],0.054
NDUFA7 (UniProt M0R0N0),log2 fold change,bafetinib,-0.052
same,log2 fold change,[4],-0.307
same,log2 fold change,[9],-0.344
same,log2 fold change,entinostat,-0.063
